In PubChem BioAssay (EPA / NIEHS):
Values joined by “and” are separate entries in the source; they are usually repeats but may differ in a detail not shown here. Equal entries are not always repeated. A structure can be active in one record and inactive in another. Active and inactive are the calls of the source. How the source made its calls: active means hit-call score of the fitted dose curve at least 0.9, where 1 is the maximum; inactive means score below 0.9.

Assay: CCTE_Shafer_MEA_dev_mutual_information_norm: CCTE's Neural Network Formation Assay for Mutual Information Normalization, Shafer Lab (AID 2284091);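 on AC50: mutual information between electrodes summarised as area under curve across four recording days; potency is for a decrease in mutual information relative to DMSO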
Conditions: not given
Method in brief: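 Neurons from rat cortex were seeded at 1.5 x 10^5 cells/well onto PEI-coated MEAs in a laminin drop, then exposed to compound from day 0 for twelve days. Network recordings on four days gave mutual information, summarised by AUC relative to DMSO.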

Row | Compound | AC50 | outcome
1 | CNC(=O)Oc1cccc2ccccc12 | 8.41 µM (active) and 15 µM (active) | 
2 | Cc1c(COC(=O)[C@@H]2[C@H](/C=C(\Cl)C(F)(F)F)C2(C)C)cccc1-c1ccccc1 | 142 nM (active) and 269 nM (active) | 
3 | COP(=S)(OC)SCn1nnc2ccccc2c1=O | 0.00499 µM (active) | 
4 | CS(=O)(=O)c1cc(C(F)(F)F)ccc1C(=O)c1cnoc1C1CC1 |  | inactive
5 | C=C(C)CN(CC)c1c([N+](=O)[O-])cc(C(F)(F)F)cc1[N+](=O)[O-] | 12.8 µM (active) | 
6 | CC1(C)C(C(=O)OC(C#N)c2cccc(Oc3ccccc3)c2)C1(C)C (stereo unspecified) | 1.01 µM (active) | 
7 | CCSC(=O)N1CCCCCC1 |  | inactive
8 | COP(=O)(OC)O/C(C)=C/C(=O)N(C)C |  | inactive
9 | N#CN=C1SCCN1Cc1ccc(Cl)nc1 |  | inactive
10 | O=C(Nc1ccccc1-c1ccc(Cl)cc1)c1cccnc1Cl | 18.3 µM (active) | inactive
11 | CC1(C)C(C=C(Cl)Cl)C1C(=O)OC(C#N)c1cccc(Oc2ccccc2)c1 (stereo unspecified) | 1.43 µM (active) | inactive
12 | CS(=O)(=O)c1ccc(C(=O)C2C(=O)CCCC2=O)c([N+](=O)[O-])c1 |  | inactive
13 | CN/C(=N\[N+](=O)[O-])NCc1cnc(Cl)s1 |  | inactive
14 | COC(=O)N(C(=O)N1CO[C@@]2(C(=O)OC)Cc3cc(Cl)ccc3C2=N1)c1ccc(OC(F)(F)F)cc1 |  | inactive
15 | CCN(CC)c1nc(C)cc(OP(=S)(OC)OC)n1 | 21.8 µM (active) | 
16 | CC(C)=CC1C(C(=O)OCc2coc(Cc3ccccc3)c2)C1(C)C (stereo unspecified) |  | inactive
17 | CO/N=C(/C1=NOCCO1)c1ccccc1Oc1ncnc(Oc2ccccc2Cl)c1F | 401 nM (active) and 924 nM (active) | 
18 | CCOC(=O)C(C)OC(=O)c1cc(Oc2ccc(C(F)(F)F)cc2Cl)ccc1[N+](=O)[O-] (stereo unspecified) |  | inactive
19 | CC(C)(C)C(=O)C(Oc1ccc(Cl)cc1)n1cncn1 (stereo unspecified) |  | inactive
20 | COP(=S)(OC)Oc1ccc([N+](=O)[O-])c(C)c1 |  | inactive
21 | CCOP(=O)(OCC)Oc1nc(Cl)c(Cl)cc1Cl | 872 nM (active) and 2.17 µM (active) | inactive
22 | CCNC(=O)NC(=O)C(C#N)=NOC |  | inactive
23 | CCCN(CC)CC1COC2(CCC(C(C)(C)C)CC2)O1 (stereo unspecified) | 0.119 µM (active) | 
24 | O=C1C2CC=CCC2C(=O)N1SC(Cl)(Cl)Cl (stereo unspecified) |  | inactive

Assay: CCTE_Shafer_MEA_dev_correlation_coefficient_mean: CCTE's Neural Network Formation Assay for Mean Correlation Coefficient, Shafer Lab (AID 2284093);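 on AC50: well mean pairwise spike train correlation integrated as AUC over recording days 5 to 12; potency fitted for loss of correlation relative to DMSO vehicle wells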
Conditions: not given
Method in brief: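 Primary rat cortical neurons on PEI-coated 48-well MEA plates (16 electrodes/well) were exposed from plating day 0 through DIV12, with compound renewed at DIV5 and 9. Pairwise spike correlations were averaged per well; trapezoidal AUC across DIV5, 7, 9, 12.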

Row | Compound | AC50 | outcome
25 | CNC(=O)Oc1cccc2ccccc12 | 12.8 µM (active) | inactive
26 | Cc1c(COC(=O)[C@@H]2[C@H](/C=C(\Cl)C(F)(F)F)C2(C)C)cccc1-c1ccccc1 | 395 nM (active) and 497 nM (active) | 
27 | COP(=S)(OC)SCn1nnc2ccccc2c1=O | 15 µM (active) | 
28 | CS(=O)(=O)c1cc(C(F)(F)F)ccc1C(=O)c1cnoc1C1CC1 |  | inactive
29 | C=C(C)CN(CC)c1c([N+](=O)[O-])cc(C(F)(F)F)cc1[N+](=O)[O-] | 14 µM (active) | 
30 | CC1(C)C(C(=O)OC(C#N)c2cccc(Oc3ccccc3)c2)C1(C)C (stereo unspecified) | 4.17 µM (active) | 
31 | CCSC(=O)N1CCCCCC1 |  | inactive
32 | COP(=O)(OC)O/C(C)=C/C(=O)N(C)C |  | inactive
33 | N#CN=C1SCCN1Cc1ccc(Cl)nc1 |  | inactive
34 | O=C(Nc1ccccc1-c1ccc(Cl)cc1)c1cccnc1Cl | 9.92 µM (active) | inactive
35 | CC1(C)C(C=C(Cl)Cl)C1C(=O)OC(C#N)c1cccc(Oc2ccccc2)c1 (stereo unspecified) | 3.6 µM (active) | inactive
36 | CS(=O)(=O)c1ccc(C(=O)C2C(=O)CCCC2=O)c([N+](=O)[O-])c1 |  | inactive
37 | CN/C(=N\[N+](=O)[O-])NCc1cnc(Cl)s1 |  | inactive
38 | COC(=O)N(C(=O)N1CO[C@@]2(C(=O)OC)Cc3cc(Cl)ccc3C2=N1)c1ccc(OC(F)(F)F)cc1 | 15 µM (active) | 
39 | CCN(CC)c1nc(C)cc(OP(=S)(OC)OC)n1 | 27.4 µM (active) | 
40 | CC(C)=CC1C(C(=O)OCc2coc(Cc3ccccc3)c2)C1(C)C (stereo unspecified) |  | inactive
41 | CO/N=C(/C1=NOCCO1)c1ccccc1Oc1ncnc(Oc2ccccc2Cl)c1F | 844 nM (active) and 1.02 µM (active) | 
42 | CCOC(=O)C(C)OC(=O)c1cc(Oc2ccc(C(F)(F)F)cc2Cl)ccc1[N+](=O)[O-] (stereo unspecified) |  | inactive
43 | CC(C)(C)C(=O)C(Oc1ccc(Cl)cc1)n1cncn1 (stereo unspecified) | 41.6 µM (active) | 
44 | COP(=S)(OC)Oc1ccc([N+](=O)[O-])c(C)c1 |  | inactive
45 | CCOP(=O)(OCC)Oc1nc(Cl)c(Cl)cc1Cl | 5.46 µM (active) and 7.1 µM (active) | inactive
46 | CCNC(=O)NC(=O)C(C#N)=NOC |  | inactive
47 | CCCN(CC)CC1COC2(CCC(C(C)(C)C)CC2)O1 (stereo unspecified) | 0.281 µM (active) | 
48 | O=C1C2CC=CCC2C(=O)N1SC(Cl)(Cl)Cl (stereo unspecified) | 9.85 µM (active) | 

Assay: UKN2_HCS_IMR90_neural_migration: University of Konstanz (UKN) Leist Lab Neural Crest Cell Migration Assay in human induced IMR90 Pluripotent Stem Cells (UKN2) (AID 2284204)
Conditions: actives raise or lower the signal
Method in brief: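 Stopper-exclusion migration (cMINC), human iPSC-derived neural crest cells; N2-S + EGF/FGF; compound added 24 h post-stopper removal, 24 h exposure. Readout: calcein-AM/Hoechst 30 min, HCS fluorescence imaging; bidirectional fitting, DMSO baseline.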

Row | Compound | outcome | AC50
49 | Cc1c(COC(=O)[C@@H]2[C@H](/C=C(\Cl)C(F)(F)F)C2(C)C)cccc1-c1ccccc1 | inactive | 
50 | COP(=S)(OC)SCn1nnc2ccccc2c1=O |  | 19.6 µM (active)
51 | CS(=O)(=O)c1cc(C(F)(F)F)ccc1C(=O)c1cnoc1C1CC1 | inactive | 
52 | C=C(C)CN(CC)c1c([N+](=O)[O-])cc(C(F)(F)F)cc1[N+](=O)[O-] | inactive | 
53 | CCSC(=O)N1CCCCCC1 | inactive | 
54 | O=C(Nc1ccccc1-c1ccc(Cl)cc1)c1cccnc1Cl | inactive | 
55 | CS(=O)(=O)c1ccc(C(=O)C2C(=O)CCCC2=O)c([N+](=O)[O-])c1 | inactive | 
56 | COC(=O)N(C(=O)N1CO[C@@]2(C(=O)OC)Cc3cc(Cl)ccc3C2=N1)c1ccc(OC(F)(F)F)cc1 | inactive | 
57 | CO/N=C(/C1=NOCCO1)c1ccccc1Oc1ncnc(Oc2ccccc2Cl)c1F | inactive | 
58 | CC(C)(C)C(=O)C(Oc1ccc(Cl)cc1)n1cncn1 (stereo unspecified) | inactive | 
59 | CCOP(=O)(OCC)Oc1nc(Cl)c(Cl)cc1Cl | inactive | 
